These results are taken from PubChem BioAssay (Tox21).

Several values for one entry are separate records, joined by “and”; a condition that tells them apart may be missing. Identical values can stand only once. Records with an inconclusive call do not appear. A call without a number means that no potency is given here. Activity calls are given as the source filed them. The call rests on the fitted dose curve; in most records, active means well fitted cell-killing curve with a large enough effect in the repeat runs; inconclusive means weak or mixed curves, or effect the other way; inactive means no such curve, though single readings can be large or run the other way.
Potency means the concentration at half of the fitted maximal effect.

The nature of this experiment: qHTS assay to identify small molecule antagonists of the peroxisome proliferator-activated receptor gamma (PPARg) signaling pathway - cell viability counter screen (AID 743194). Further: nearly all actives have a fitted effect of over 55% in size. As to conditions: PPARg-bla HEK293H viability, CellTiter-Glo luminescence, 17 h, co-treated with 50 nM rosiglitazone; series mostly up to 62.6 µM. The text has this: U.S. Tox21 Program National Center for Advancing Translational Sciences [NCATS] NIH Chemical Genomics Center [NCGC] U.S. Environmental Protection Agency [EPA] National Institutes of Environmental Health Sciences [NIEHS] National Toxicology Program [NTP] U.S. Food and Drug Administration [FDA] Tox21 Assay Overview: The peroxisome proliferator-activated receptors (PPARs) are lipid-activated transcription factors of the nuclear receptor superfamily with three distinct subtypes namely PPAR alpha, PPAR delta (also called PPAR beta) and PPAR gamma (PPARg). All these subtypes heterodimerize with Retinoid X receptor (RXR) and these heterodimers regulate transcription of various genes. PPAR-gamma receptor (glitazone receptor) is involved in the regulation of glucose and lipid metabolism. To identify the compounds that activate PPAR-gamma signaling, GeneBLAzer PPAR gamma UAS-bla HEK293H cell line (Invitrogen, Carlsbad, CA, USA) containing a beta-lactamase reporter gene under the control of an Upstream Activator Sequence (UAS) was used to screen the Tox21 compound library. The cytotoxicity of the Tox21 compound library against the PPARg-bla cell line was tested in parallel by measuring the cell viability using CellTiter-Glo assay in the same wells.
Tox21 Assay Protocol Summary: PPARg-bla cells were dispensed at 3000 cells/5uL/well in 1536-well black wall/clear bottom plates using a Multidrop Combi (Thermo Fisher Scientific, Waltham, MA) dispenser. After the assay plates were incubated at 37 C and 5% CO2 for 5 h, 23 nL of compounds dissolved in DMSO, positive controls or DMSO only was transferred to the assay plate by a Pintool station (Kalypsys, San Diego, CA), followed by addition of 1ul Rosiglitazone (50 nM, final concentration in the wells). The assay plates were incubated at 37 C for 17 h, and then 1 uL of LiveBLAzerTM B/G FRET substrate was added using a Bioraptr Flying Reagent Dispenser (FRD) workstation (Beckman Coulter, Indianapolis, IN, USA). The assay plates were incubated at room temperature for 1 h and fluorescence intensity was measured by an Envision plate reader (PerkinElmer, Shelton, CT). For cell viability readout that measures cytotoxicity, 4 ul/well of CellTiter-Glo reagent was added into the assay plates using a Flying Reagent Dispenser. After 30 min incubation at room temperature, the luminescence intensity in the plates was measured using a ViewLux plate reader (PerkinElmer).
A general note: qHTS replaces the single test concentration by a dilution series.
Regarding `CN1C(C(=O)Nc2ccccn2)=C(O)c2ccccc2S1(=O)=O`, the Potency result is “inactive”.
Under `CC(C)OC(=O)C(C)(C)Oc1ccc(C(=O)c2ccc(Cl)cc2)cc1` stands “inactive”.
Turning to `CCCC(=O)O`, the Potency result was “inactive”.
Consider `C#C[C@]1(O)CC[C@H]2[C@@H]3CCc4cc(OC)ccc4[C@H]3CC[C@@]21C`, for which the Potency entry was “inactive”.
Consider `CCCCOCCOCCO`, for which the Potency entry is “inactive”.
With `Cc1ncc[nH]1`, the Potency entry is “inactive”.
Regarding `C[Si](C)(C)O[Si](C)(C)C`, the Potency result is “inactive”.
Regarding `O=C(c1ccccc1)c1ccccc1O`, the Potency entry was “inactive”.
For the molecule `Cn1cnc([N+](=O)[O-])c1Sc1ncnc2nc[nH]c12`, the Potency result was “inactive”.
For `CC(C)Oc1ccc2c(=O)c(-c3ccccc3)coc2c1`, the Potency entry is “inactive”.
Turning to `O=C(/C=C/c1ccccc1)OCc1ccccc1`, the Potency entry is “inactive”.
With `O=C(/C=C/C=C/c1ccc2c(c1)OCO2)N1CCCCC1`, the Potency entry is “inactive”.
The same measure for `O=C(Nc1ccc(Cl)cc1)Nc1ccc(Cl)c(Cl)c1`: 4.34 µM (active) and 4.9 µM (active) and 6.68 µM (active).
Turning to `Oc1ccc(O)cc1`, the Potency result is “inactive”.
`CC(CCC(=O)O)(c1ccc(O)cc1)c1ccc(O)cc1`: the Potency entry is “inactive”.
Consider `Cc1c(C(N)=O)cc([N+](=O)[O-])cc1[N+](=O)[O-]`, for which the Potency result is “inactive”.
`CC(C)OC=O`: the Potency entry was “inactive”.
Consider `O=[N+]([O-])c1ccc2c(c1)Cc1ccccc1-2`, for which the Potency result was “inactive”.
Consider `O=C1OC2(c3cc(Br)c(O)c(Br)c3Oc3c2cc(Br)c(O)c3Br)c2c(Cl)c(Cl)c(Cl)c(Cl)c21`, for which the Potency result is “inactive”.
For the molecule `Cc1c(OCC(F)(F)F)ccnc1CS(=O)c1nc2ccccc2[nH]1` (stereo not given), the Potency entry was “inactive”.
As for `O=c1oc(=O)c2cc3c(=O)oc(=O)c3cc12`, the Potency entry is “inactive”.
As to `CCCc1c(OCCCCc2nn[nH]n2)ccc(C(C)=O)c1O`, the Potency result was “inactive”.
Regarding `COc1ccc(C(=O)CC(=O)c2ccc(C(C)(C)C)cc2)cc1`, the Potency result is “inactive”.
Under `C/C=C/C(=O)O` stands “inactive”; under `CCCCC(CC)COC(=O)c1ccc(N(C)C)cc1` (stereo not given), “inactive”.
On to `OCCO`, for which the Potency entry is “inactive”.
As for `CCOCCOCCO`, the Potency result is “inactive”.
Regarding `COc1ccccc1/C=C/C=O`, the Potency result is “inactive”.
Under `CC(=O)Oc1ccccc1C(=O)Nc1ncc([N+](=O)[O-])s1` stands 1.58 µM (active) and 5.31 µM (active); under `Cc1cccc(N(C)C(=S)Oc2ccc3ccccc3c2)c1`, “inactive”; under `COc1ccc(OC)c(C(O)CNC(=O)CN)c1` (stereo not given), “inactive”.
As for `CC(C)CC(C)(O)C#CC(C)(O)CC(C)C` (stereo not given), the Potency result is “inactive”.
Take `CC1=CCC(C(C)(C)O)CC1` (stereo not given): the Potency result was “inactive”.
For `O=C(c1ccc(OCCN2CCCCC2)cc1)c1c(-c2ccc(O)cc2)sc2cc(O)ccc12`, the Potency was 55 µM (active) and 15.5 µM (active) and 26.6 µM (active).
In the case of `CC(=O)c1ccccn1`, the Potency result is “inactive”.
With `CCCCCCCCCCCO`, the Potency entry was “inactive”.
Under `c1ccncc1` stands “inactive”.
Under `Nc1ccc(S(=O)(=O)Nc2cnc3ccccc3n2)cc1` stands “inactive”.
For `C=C(C)C1CC=C(C)CC1` (stereo not given), the Potency result is “inactive”.
Consider `Nc1ncnc2nc[nH]c12`, for which the Potency entry is “inactive”.
